Screens: PubChem BioAssay, National Center for Advancing Translational Sciences (NCATS)
A selection: hits, their analogues and other compounds. The true share with any hit is near 1.3%.
HTT promoter inh: inhibitors of huntingtin promoter activity. HEK293 HTT promoter firefly luciferase reporter, 24 h. Potency, µM (highest dose often 57.5 µM), inactives show at the highest dose activity change, negative = inhibition, actives largely listed as inhibitors. 48,000 tested, 0.93% active. AID 1508623; note: nearly all actives have a fitted effect of over 50% in size
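Quantitative HTS used concentration series of up to 57.5 uM final on HEK293 luciferase reporter cells, 24 h at 37 degrees C. Readout was Dual-Glo firefly luminescence.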
GALC G270D up: raises human GALC G270D mutant activity in cells; 145M-Twi-hGALC-G270D cells, HMU-beta-Gal fluorescence, 48 h; Potency, µM (top dose mostly 57.5 µM), most hits filed as activators; 45,000 tested, 0.1% active; AID 1159614; note: 0% is about no effect; nearly all actives have a fitted effect of over 65% in size
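qHTS, 1536-well; 145M-Twi-hGALC-G270D cells (WT line also made) in DMEM/F12 + 10% FBS; compound incubation on live cells; HMU-β-gal 0.1 mM final, pH 5.2, NaTC; carbonate stop; fluorescence increase = enhanced residual activity.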
HTT-AS promoter: HTT-AS promoter activation. HEK293 HTT-AS promoter firefly luciferase reporter, 24 h; response scale: percent change from vehicle, -100% = no light. Potency, µM (titrated, usually from 57.5 µM), for the others: at the highest dose activity change, positive = activation, most hits filed as activators. 48,000 tested, 0.24% active. AID 1508624; note: nearly all actives have a fitted effect of over 55% in size
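Luminescence was read after Dual-Glo reagent and a 10 min room-temperature incubation. Values were normalized to vehicle (0% activity) and zero RLU (-100% activity). Reporter HEK293 cells had been exposed to compounds (up to 57.5 uM final) for 24 h.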
FH mod: Identification of activators of human fumarate hydratase by quantitative high-throughput screening; FH coupled MDH/diaphorase resazurin fluorescence, 15 min; Potency, µM (highest dose often 79.9 µM), for the others: at the highest dose activity change, negative = inhibition, hits mostly inhibitors; 54,000 tested, 0.22% active; AID 1347055, 2019; note: % is set by controls: 0 for no effect and ±100 for the full control effect; the screen sought activators but most active calls are inhibition curves; nearly all actives have a fitted effect of over 45% in size
* hit, by the source's call; i = inactive; u = inconclusive; x = not tested or not shown; [ ] = another dose, or the depositor's remark. Calls come from the whole dose curve; as a rule, active = well fitted curve in the direction sought with a large enough effect; inconclusive = small, poorly fitted or top-dose-only effect, or another doubt; inactive = no such curve, though single readings can be large; an effect the other way counts as inactive or inconclusive. Potency is the fitted concentration of half-maximal effect.

SMILES	HTT promoter inh	GALC G270D up	HTT-AS promoter	FH mod
Cc1ccc(C)c(N2CCN(CCCNC(=O)c3ccc4nc(N5CCC(C)CC5)sc4c3)CC2)c1	-84%	i	u	u
O=C(c1cc(-c2ccc(Cl)cc2)on1)N(Cc1ccc(F)cc1)Cc1ccco1	-38%	i	u	-17%
CC(=O)c1ccc(N2CCN(C(=O)Nc3ccc(C(C)C)cc3)CC2)cc1	22µM*	i	-58%	-17%
Cc1cccc(-n2ncc3c(NCCOCCO)ncnc32)c1	39%	i	4µM*	-5%
COC(=O)c1cc(S(=O)(=O)NCC2CCN(Cc3ccc(C)cc3)CC2)c[nH]1	-27%	i	-12%	-2%
COc1ccc(NC(=O)CNC(=O)Cn2ccc3ccccc3c2=O)cc1OC	-9%	i	-12%	-16%
COC(=O)c1sccc1S(=O)(=O)N(CC(=O)NCc1ccc(C)cc1)c1ccccc1	-12%	i	-16%	-1%
CCN1C(=O)c2cccc3c(S(=O)(=O)Nc4ccc(O)c(C(=O)O)c4)ccc1c23	0%	i	-4%	32µM*
CN(C)CCn1nnnc1SCC1=C(C(=O)O)N2C(=O)[C@@H](NC(=O)Cc3csc(N)n3)[C@H]2SC1	3%	i	2%	-3%[53.3 µM]
COc1ccc(C(=O)NCCc2csc(-c3ccc(Cl)cc3)n2)c(OC)c1	u	i	-23%	35µM*
Cc1nc(C)c(-c2ccc(SCC(=O)Nc3ccc(F)c(F)c3)nn2)s1	u	i	-33%	-6%
CCc1nnc(NC(=O)CSc2nc3c([nH]c4ccccc43)c(=O)n2-c2ccc(F)cc2)s1	-13%	i	-19%	-3%
CC1=C(C(=O)Nc2ccc(Cl)cc2)C(c2ccccc2C)n2ncc(C(=O)Nc3ccc(C)cc3)c2N1 (configuration not stated)	u	i	-30%	u
COc1ccc(CCNC(=O)Cn2nc(C)c3c(C)n(-c4ccc(C)cc4)nc3c2=O)c(OC)c1	2.5µM*	i	-68%	-14%
Cc1ccc2c(c1)c(=O)c1ccccc1n2CCCC(=O)Nc1ccc(C)c(C)c1	u	40µM*	-46%	-16%
CC1=C(C)C(=O)C(CCCCC#CCCCC#CCO)=C(C)C1=O	-18%	i	-30%	28µM*
CN1C(=O)c2ccccc2Sc2ccc(NC(=O)Nc3ccccc3F)cc21	-2%	i	-16%	15%
Cc1cc(=O)n(CC(=O)N2CCN(c3ccccc3F)CC2)c2c1c(C)nn2C	20µM*	i	-54%	2%
Cc1cccc(-n2nnc(-c3nc(-c4cccs4)no3)c2N)c1C	104%	i	0.35µM*	3%
Cc1ccc(OCc2ccc(-c3nc(C#N)c(NCc4ccccc4Cl)o3)o2)cc1	u	i	-31%	-21%
Cc1cccc(N2CCN(C(=O)C3CCN(C(=O)c4cc5sccc5n4C)CC3)CC2C)c1 (configuration not stated)	22µM*	i	-55%	-15%
COc1c(C(C)C)c(O)c(O)c2c1C(OC)[C@H]1OC(=O)[C@@]23CCCC(C)(C)[C@H]13 (some centres not stated)	x	x	x	13µM*
Cc1cccc2cc(CN(C(=O)c3cccc(Cl)c3)c3ccccc3)c(=O)[nH]c12	-14%	i	-25%	-7%
CCC(C)n1c(=N)c(C(=O)NC2CCCC2)cc2c(=O)n3ccccc3nc21 (configuration not stated)	-3%	10µM*	-5%	-2%
CN1CCN(C(=O)c2cnn(-c3cccc(F)c3)c2C2CCN(C(=O)OC(C)(C)C)CC2)CC1	-1%	i	0%	3%
O=C(Nc1ccc(Oc2ccccc2)cc1)c1ccc(F)c(S(=O)(=O)N2CCN(c3ccccc3F)CC2)c1	2µM*	i	-44%	-7%
Cc1cccc(CSc2ncc(Cl)c(C(=O)Nc3nc4ccc(F)cc4s3)n2)c1	3%	i	-16%	5%
CCC(C(=O)OC)n1nnc2sc(-c3ccccc3)cc2c1=O (configuration not stated)	9%	i	u	-9%
